ELG1 genotoxic: genotoxicity induction in ELG1-luciferase HEK293T cells | HEK293T ELG1-luciferase reporter, luminescence, 16 h | Potency, µM (top dose mostly 46 µM), usual class: activators | 330,000 compounds, 1.3% hits; note: nearly all actives have a fitted effect of over 60% in size
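Step 1: seed 2,000 HEK293T ELG1-luciferase cells per well. Step 2: add compound or DMSO, incubate 16 hr at 37 °C. Step 3: ONE-Glo, 30 min at room temperature, read luminescence.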
FLuc counter: counter-screen for miR-21 project: firefly luciferase inhibitors or activators; P08659; purified FLuc, Km substrates, luminescence inhibition; Potency, µM (highest dose often 57.5 µM), hits mostly inhibitors; 360,000 compounds, 6.9% hits; note: nearly all actives have a fitted effect of over 55% in size
Target sequence (P08659 whole entry, looked up): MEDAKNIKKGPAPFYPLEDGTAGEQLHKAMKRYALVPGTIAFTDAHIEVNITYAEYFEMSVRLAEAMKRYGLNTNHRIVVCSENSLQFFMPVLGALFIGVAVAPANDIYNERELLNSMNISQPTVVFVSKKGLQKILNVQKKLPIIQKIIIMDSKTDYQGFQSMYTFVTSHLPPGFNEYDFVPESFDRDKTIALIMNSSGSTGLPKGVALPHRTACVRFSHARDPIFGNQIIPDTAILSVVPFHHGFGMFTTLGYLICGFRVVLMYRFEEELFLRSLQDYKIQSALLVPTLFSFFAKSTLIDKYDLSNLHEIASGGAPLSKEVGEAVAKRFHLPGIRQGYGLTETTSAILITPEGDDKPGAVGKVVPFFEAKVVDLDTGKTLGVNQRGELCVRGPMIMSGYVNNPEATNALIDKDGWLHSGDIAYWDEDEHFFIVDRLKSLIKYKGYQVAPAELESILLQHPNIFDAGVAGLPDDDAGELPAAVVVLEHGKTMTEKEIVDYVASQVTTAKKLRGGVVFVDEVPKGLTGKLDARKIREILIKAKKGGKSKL
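Biochemical qHTS of compounds, final roughly 60 µM downward over six points, against 10 nM purified firefly luciferase using Km concentrations of substrates (10 uM D-luciferin, 10 uM ATP) in Tris acetate pH 7.5 buffer; luminescence output.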
Rab9 promoter act: activators of Rab9 promoter; Huh7 Rab9 promoter-luciferase reporter, luminescence, 24 h; Potency, µM (titrated, usually from 9.22 µM), most hits filed as activators; 320,000 compounds, 2.8% hits; AID 485297; note: nearly all actives have a fitted effect of over 60% in size
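Measured in stably transfected Huh7 cells bearing a Rab9 promoter–luciferase construct: 24 h compound treatment at 37 °C, followed by luminescence detection.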
SMN2 splice up: increases expression of the SMN2 splice variant | Potency, µM (doses to about 46.1 µM), actives largely listed as activators | AID 1458 | 210,000 compounds, 2.8% hits | HEK293 SMN2-luciferase splicing reporter, luminescence, 30-36 h; note: nearly all actives have a fitted effect of over 55% in size
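HEK293 cells carry an SMN2 minigene-luciferase reporter in which exon 7 inclusion puts luciferase in frame. Cells were seeded at 2000 cells/well, attached for 10-12 hours, then exposed to compounds for 30-36 hours at 37C before ONE-Glo luminescence.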
NPC1 promoter act: NPC1 promoter activation; Potency, µM (titrated, usually from 9.22 µM), actives largely listed as activators; Huh7 NPC1 promoter luciferase reporter, 24 h; 320,000 compounds, 2.4% hits; note: nearly all actives have a fitted effect of over 60% in size
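Luciferase expression driven by the NPC1 promoter was measured in stably transfected Huh7 cells after a 24 h compound incubation, using a luciferase reagent and a luminescence read.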
Of the large screens only hits and unclear results are named; the others gave an inactive call. An excerpt weighted towards active compounds, which were near 7.5% of everything screened. Calls come from the whole dose curve; as a rule, active = well fitted curve in the direction sought with a large enough effect; inconclusive = small, poorly fitted or top-dose-only effect, or another doubt; inactive = no such curve, though single readings can be large; an effect the other way counts as inactive or inconclusive.

O=C(Nc1ccn(Cc2ccccc2F)n1)c1ccc(COc2ccccc2Cl)cc1	none
O=C1Nc2ccccc2N(O)N1c1cc(-c2ccccc2Cl)no1	FLuc counter 6µM, NPC1 promoter act inconclusive
O=C(O)CCN1C(=O)/C(=C/c2ccc(-c3nc4ccccc4s3)o2)SC1=S	FLuc counter inconclusive
COc1cccc(-c2cc3nc4c(c(N5CCC6(CC5)OCCO6)n3n2)CCC4)c1	FLuc counter 26.9µM
COc1ccc(/C=N\NC(=O)C2COc3ccccc3O2)cc1O (configuration not stated)	FLuc counter 23.9µM (no result: SMN2 splice up)
Cc1ccc(/C=C2/C(=O)ON=C2c2ccccc2)o1	FLuc counter inconclusive (no result: SMN2 splice up)
Cc1cccc(NC(=O)CSc2ccc(-c3ccco3)nn2)c1C	none
O=c1c2ccccc2nc(/C=C/c2ccccc2)n1CCCO	none (no result: SMN2 splice up)
CC(C)c1ccc(N(CC(=O)NC2CCCCC2)C(=O)CCC(=O)Nc2ccccn2)cc1	none (no result: SMN2 splice up)
CC(=O)c1c(C)[nH]c(C(=O)Nc2nc(C)cs2)c1C	ELG1 genotoxic 0.517µM, FLuc counter 0.601µM, Rab9 promoter act 0.112µM, SMN2 splice up 1.58µM, NPC1 promoter act 1µM
OC1CCCN(c2c3c(nc4cc(-c5cccc(F)c5)nn24)CCCC3)C1 (configuration not stated)	ELG1 genotoxic inconclusive, FLuc counter inconclusive, Rab9 promoter act inconclusive, SMN2 splice up 11.2µM, NPC1 promoter act inconclusive
COc1ccc(-n2nc([N+](=O)[O-])c(=NCCc3cccc(C)c3)n2O)cc1	Rab9 promoter act 2.24µM, NPC1 promoter act inconclusive (no result: SMN2 splice up)
CCCCOc1ccc(C(=O)NCCc2ccccc2)cc1	ELG1 genotoxic inconclusive, FLuc counter 6µM, Rab9 promoter act 1.1µM, NPC1 promoter act 0.32µM (no result: SMN2 splice up)
CCOC(=O)c1oc2nc3c(cc2c1N)CCCC3	ELG1 genotoxic inconclusive, FLuc counter 5.4µM, Rab9 promoter act 1.4µM, NPC1 promoter act 1.4µM (no result: SMN2 splice up)
COc1ccc(S(=O)(=O)Nc2ccc(-c3ccc4nncn4n3)cc2)c(OC)c1	none (no result: SMN2 splice up)
CCN(Cc1ccncc1)C(=O)c1cc(COc2ccc(F)cc2Cl)on1	none (no result: SMN2 splice up)
O=C(COc1ccccc1Cl)Nc1ccc2c(c1)OCO2	ELG1 genotoxic 3.5µM, FLuc counter 3.4µM, Rab9 promoter act inconclusive, NPC1 promoter act 2.8µM (no result: SMN2 splice up)
O=S(=O)(c1ccc(Cl)cc1)N1CCCN(c2nc3ccc(Cl)cc3s2)CC1	none (no result: SMN2 splice up)
CC1CCCCN1C(=O)NC12CC3CC(CC(C3)C1)C2 (configuration not stated)	none
CCc1[nH]nc2c1C(c1cccc(OC(=O)N3CCOCC3)c1)C(C#N)=C(N)O2 (configuration not stated)	SMN2 splice up inconclusive
CC(C)(C)NC(=O)/C=C/c1ccc(C(F)(F)F)cc1	FLuc counter 27µM
COc1ccc(OCc2cc(C(=O)N(C)Cc3cc(C)no3)no2)c(Cl)c1	ELG1 genotoxic inconclusive, FLuc counter 6µM, Rab9 promoter act 4µM, NPC1 promoter act 2.8µM (no result: SMN2 splice up)
COc1ccc(-c2sc3ccc(N4CCOCC4)cc3c2C#CC2(O)CCCCC2)cc1	none (no result: FLuc counter, Rab9 promoter act, SMN2 splice up, NPC1 promoter act)
Cc1cc(C)c2c(SCc3ccc(Cl)cc3Cl)nc(N)nc2n1	none (no result: ELG1 genotoxic, FLuc counter, Rab9 promoter act, NPC1 promoter act)
c1ccc2c(c1)Nc1ccncc1S2	none (no result: SMN2 splice up)
Clc1cccc(CSc2ccc(-c3ccco3)nn2)c1	FLuc counter 21µM
NC(=O)c1ccc(-c2ncc(-c3ccccc3)o2)cc1	ELG1 genotoxic 0.18µM, FLuc counter 2.1µM, Rab9 promoter act inconclusive, SMN2 splice up 0.5µM, NPC1 promoter act 0.28µM
Cc1ccc(N(Cc2ccccc2)C(=O)c2cc(S(=O)(=O)N3CCOCC3)ccc2Cl)cc1	ELG1 genotoxic inconclusive, FLuc counter inconclusive (no result: SMN2 splice up)
CN(C)S(=O)(=O)c1cccc(-c2nnc(-c3ccccc3)o2)c1	ELG1 genotoxic inconclusive, FLuc counter 23.9µM, Rab9 promoter act inconclusive, NPC1 promoter act inconclusive
O=c1oc(-c2cccnc2)nc2ccccc12	none
CN(CC1CCCN(CCc2ccccc2F)C1)C(=O)c1ccoc1 (configuration not stated)	none (no result: SMN2 splice up)
COc1cccc2cc(C(=O)N3CCc4ccccc4C3)c(=O)oc12	ELG1 genotoxic inconclusive, FLuc counter 16.9µM
O=C(O)CSc1nc(-c2ccccc2)nc2c1oc1ccccc12	FLuc counter 21µM
CCc1ccc(NC(=O)c2cnn3ccccc23)cc1	ELG1 genotoxic 0.184µM, FLuc counter 0.338µM, Rab9 promoter act 0.112µM, SMN2 splice up 1.78µM, NPC1 promoter act 0.316µM
CC(=O)N1CCN(C2=Nc3cccc4cccc2c34)CC1	none
COCCNC(=O)c1ccc2c(Cl)c3c(nc2c1)CCC3	ELG1 genotoxic inconclusive, FLuc counter 8.49µM, Rab9 promoter act 3.55µM, NPC1 promoter act inconclusive (no result: SMN2 splice up)
